Assay results as given in PubChem BioAssay AID1159580 (chemical genetic matrix, 2015).
Values joined by “and” are separate entries in the source; they are usually repeats but may differ in a detail not shown here. Equal values may be shown once. Screen size: about 5,500 compounds; about 2,000 (36%) were called active. Roughly 18% stayed inconclusive and do not appear here. Cut-off read from the data, not from the text of the source: active = normalized growth mostly below about 0.91 (no sharp cut-off); inconclusive = no clear call, values can overlap the other calls; inactive = mostly above about 0.92. Some of the results follow.

Assay: chemical genetic growth profiling, strain panel (AID 1159580);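 note: tested at 20 µM; growth read once vehicle control cultures reached saturation at 30 °C; 1 = growth at the plate median or of vehicle wells; lower values mean less growth of the strain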
Conditions: growth OD
[1] = S. cerevisiae deletion strains, locus YAL013W, strain DEP1, stronger effect = lower value
[2] = S. cerevisiae deletion strains, locus YJR075W, strain HOC1, stronger effect = lower value
[3] = S. cerevisiae deletion strains, locus YNL128W, strain TEP1, stronger effect = lower value
[4] = S. cerevisiae deletion strains, locus YNL153C, strain GIM3, stronger effect = lower value

Measured: normalized growth

CNCCc1ccccn1
inactive: [1] 1.01 | S. cerevisiae deletion strains, locus YBR021W, strain FUR4, stronger effect = lower value 1.02 | S. cerevisiae deletion strains, locus YBR229C, strain ROT2, stronger effect = lower value 1.01 | S. cerevisiae deletion strains, locus YCL029C, strain bik1, stronger effect = lower value 1.04 | S. cerevisiae deletion strains, locus YDL035C, strain GPR1, stronger effect = lower value 0.992 | S. cerevisiae deletion strains, locus YDL074C, strain BRE1, stronger effect = lower value 1.03 | S. cerevisiae deletion strains, locus YDL101C, strain DUN1, stronger effect = lower value 1.01 | S. cerevisiae deletion strains, locus YDL134C, strain PPH21, stronger effect = lower value 1.01 | S. cerevisiae deletion strains, locus YDL185W, strain tfp1, stronger effect = lower value 1.02 | S. cerevisiae deletion strains, locus YDL192W, strain arf1, stronger effect = lower value 1.02 | S. cerevisiae deletion strains, locus YDR101C, strain arx1, stronger effect = lower value 1.01 | S. cerevisiae deletion strains, locus YDR150W, strain NUM1, stronger effect = lower value 1.01 | S. cerevisiae deletion strains, locus YDR162C, strain NBP2, stronger effect = lower value 1.01 | S. cerevisiae deletion strains, locus YDR318W, strain mcm21, stronger effect = lower value 1.02 | S. cerevisiae deletion strains, locus YDR388W, stronger effect = lower value 1.01 | S. cerevisiae deletion strains, locus YDR502C, strain sam2, stronger effect = lower value 1.01 | S. cerevisiae deletion strains, locus YEL061C, strain CIN8, stronger effect = lower value 1.01 | S. cerevisiae deletion strains, locus YER110C, stronger effect = lower value 1.02 | S. cerevisiae deletion strains, locus YER155C, strain BEM2, stronger effect = lower value 1 | S. cerevisiae deletion strains, locus YER167W, strain BCK2, stronger effect = lower value 1.01 | S. cerevisiae deletion strains, locus YGL078C, strain dbp3, stronger effect = lower value 1.01 | S. cerevisiae deletion strains, locus YGL086W, strain mad1, stronger effect = lower value 1 | S. cerevisiae deletion strains, locus YGL248W, strain PDE1, stronger effect = lower value 1 | S. cerevisiae deletion strains, locus YGR078C, strain PAC10, stronger effect = lower value 1.03 | S. cerevisiae deletion strains, locus YGR135W, strain pre9, stronger effect = lower value 1.01 | S. cerevisiae deletion strains, locus YGR229C, strain SMI1, stronger effect = lower value 1.02 | S. cerevisiae deletion strains, locus YGR252W, strain gcn5, stronger effect = lower value 0.958 | S. cerevisiae deletion strains, locus YHR030C, strain SLT2, stronger effect = lower value 1.01 and 1.04 | S. cerevisiae deletion strains, locus YHR079C, strain IRE1 (second series), stronger effect = lower value 1.02 | S. cerevisiae deletion strains, locus YHR079C, strain IRE1, stronger effect = lower value 1.04 | S. cerevisiae deletion strains, locus YHR094C, strain hxt1, stronger effect = lower value 1.01 | S. cerevisiae deletion strains, locus YHR129C, strain ARP1, stronger effect = lower value 0.996 | S. cerevisiae deletion strains, locus YHR200W, strain rpn10, stronger effect = lower value 1.01 | S. cerevisiae deletion strains, locus YIL066C, strain RNR3, stronger effect = lower value 1.02 | S. cerevisiae deletion strains, locus YIL073C, strain SPO22, stronger effect = lower value 1.06 | S. cerevisiae deletion strains, locus YIL125W, strain kgd1, stronger effect = lower value 1 | S. cerevisiae deletion strains, locus YIR030C, strain dcg1, stronger effect = lower value 1.01 | S. cerevisiae deletion strains, locus YJL095W, strain BCK1, stronger effect = lower value 1.04 and 1.03 | S. cerevisiae deletion strains, locus YJL134W, strain LCB3, stronger effect = lower value 1 | S. cerevisiae deletion strains, locus YJL168C, strain set2, stronger effect = lower value 1.01 | S. cerevisiae deletion strains, locus YJL187C, strain SWE1 (second series), stronger effect = lower value 1.02 | S. cerevisiae deletion strains, locus YJR043C, strain POL32, stronger effect = lower value 1.02 | S. cerevisiae deletion strains, locus YJR066W, strain TOR1, stronger effect = lower value 0.978 | [2] 1.02 | S. cerevisiae deletion strains, locus YKL009W, strain mrt4, stronger effect = lower value 1.07 | S. cerevisiae deletion strains, locus YKL068W, stronger effect = lower value 1.01 | S. cerevisiae deletion strains, locus YKL085W, strain MDH1 (second series), stronger effect = lower value 1.01 | S. cerevisiae deletion strains, locus YKL085W, strain MDH1, stronger effect = lower value 1.01 | S. cerevisiae deletion strains, locus YKL190W, strain CNB1, stronger effect = lower value 1.01 | S. cerevisiae deletion strains, locus YKR001C, strain vps1, stronger effect = lower value 1.01 | S. cerevisiae deletion strains, locus YLR039C, strain RIC1, stronger effect = lower value 1.02 | S. cerevisiae deletion strains, locus YLR058C, strain SHM2, stronger effect = lower value 1.01 | S. cerevisiae deletion strains, locus YLR102C, strain apc9, stronger effect = lower value 1.02 | S. cerevisiae deletion strains, locus YLR113W, strain HOG1, stronger effect = lower value 1.03 | S. cerevisiae deletion strains, locus YLR262C, strain YPT6, stronger effect = lower value 1.02 | S. cerevisiae deletion strains, locus YLR268W, strain sec22, stronger effect = lower value 1.04 | S. cerevisiae deletion strains, locus YLR330W, strain CHS5, stronger effect = lower value 1.01 | S. cerevisiae deletion strains, locus YLR342W, strain FKS1 (second series), stronger effect = lower value 1.02 | S. cerevisiae deletion strains, locus YLR371W, strain rom2, stronger effect = lower value 1.02 | S. cerevisiae deletion strains, locus YLR418C, strain cdc73, stronger effect = lower value 1.03 | S. cerevisiae deletion strains, locus YML016C, strain PPZ1, stronger effect = lower value 1 | S. cerevisiae deletion strains, locus YML032C, strain rad52, stronger effect = lower value 1.03 | S. cerevisiae deletion strains, locus YML124C, strain tub3, stronger effect = lower value 1.01 | S. cerevisiae deletion strains, locus YMR078C, strain ctf18, stronger effect = lower value 1.02 | S. cerevisiae deletion strains, locus YMR223W, strain ubp8, stronger effect = lower value 1.01 | S. cerevisiae deletion strains, locus YMR263W, strain SAP30, stronger effect = lower value 1.03 | S. cerevisiae deletion strains, locus YMR307W, strain GAS1, stronger effect = lower value 0.966 | S. cerevisiae deletion strains, locus YNL067W, strain RPL9B, stronger effect = lower value 1.02 | [3] 1.01 | [4] 1.01 | S. cerevisiae deletion strains, locus YNL183C, strain NPR1, stronger effect = lower value 0.978 | S. cerevisiae deletion strains, locus YNL233W, strain BNI4, stronger effect = lower value 1.01 | S. cerevisiae deletion strains, locus YNL250W, strain rad50, stronger effect = lower value 1.03 | S. cerevisiae deletion strains, locus YNL271C, strain bni1, stronger effect = lower value 1.02 | S. cerevisiae deletion strains, locus YNL298W, strain CLA4, stronger effect = lower value 1.01 | S. cerevisiae deletion strains, locus YNL307C, strain MCK1, stronger effect = lower value 1.02 | S. cerevisiae deletion strains, locus YNL322C, strain KRE1, stronger effect = lower value 1.01 | S. cerevisiae deletion strains, locus YNR052C, strain pop2, stronger effect = lower value 1.01 | S. cerevisiae deletion strains, locus YOL006C, strain TOP1, stronger effect = lower value 1.08 | S. cerevisiae deletion strains, locus YOL012C, strain htz1 0.922 | S. cerevisiae deletion strains, locus YOL147C, strain pex11, stronger effect = lower value 1.01 | S. cerevisiae deletion strains, locus YOR061W, strain CKA2, stronger effect = lower value 1.01 | S. cerevisiae deletion strains, locus YOR069W, strain VPS5, stronger effect = lower value 1.01 | S. cerevisiae deletion strains, locus YOR136W, strain idh2, stronger effect = lower value 1.01 | S. cerevisiae deletion strains, locus YOR144C, strain elg1, stronger effect = lower value 1.01 | S. cerevisiae deletion strains, locus YOR184W, strain ser1, stronger effect = lower value 1.02 | S. cerevisiae deletion strains, locus YOR231W, strain MKK1, stronger effect = lower value 1.02 | S. cerevisiae deletion strains, locus YOR316C, strain cot1, stronger effect = lower value 1.01 | S. cerevisiae deletion strains, locus YPL055C, strain LGE1, stronger effect = lower value 1.04 | S. cerevisiae deletion strains, locus YPL241C, strain CIN2, stronger effect = lower value 1.01 | S. cerevisiae deletion strains, locus YPL256C, strain CLN2, stronger effect = lower value 1.04 | S. cerevisiae deletion strains, locus YPR119W, strain clb2, stronger effect = lower value 1.01 | S. cerevisiae deletion strains, locus YPR141C, strain kar3, stronger effect = lower value 1.02 | S. cerevisiae deletion strains, locus YPR163C, strain tif3, stronger effect = lower value 1.02 | S. cerevisiae deletion strains, locus YPR167C, strain met16, stronger effect = lower value 1.01 | S. cerevisiae deletion strains, strain wtn01, stronger effect = lower value 1.01 | S. cerevisiae strains, strain wild type, stronger effect = lower value 1.01

CNC(=O)OCC[N+](C)(C)C
inactive: [1] 0.99 | S. cerevisiae deletion strains, locus YAL040C, strain CLN3, stronger effect = lower value 1 | S. cerevisiae deletion strains, locus YCL061C, strain MRC1 (second series), stronger effect = lower value 0.992 | S. cerevisiae deletion strains, locus YDR363W, strain ESC2, stronger effect = lower value 0.957 | S. cerevisiae deletion strains, locus YER002W, strain NOP16, stronger effect = lower value 0.968 | [2] 1.01 | [3] 1 | [4] 0.983 | S. cerevisiae deletion strains, locus YNL175C, strain NOP13, stronger effect = lower value 0.973 | S. cerevisiae deletion strains, locus YNL197C, strain WHI3, stronger effect = lower value 0.962 | S. cerevisiae deletion strains, locus YNL224C, strain SQS1, stronger effect = lower value 0.989 | S. cerevisiae deletion strains, locus YOR083W, strain WHI5 (second series), stronger effect = lower value 0.985
